# Source: PubChem BioAssay (National Center for Advancing Translational Sciences (NCATS))
# A selection: hits, their analogues and other compounds. The true share with any hit is near 5.7%.
# GLP1R inv ag: qHTS of GLP-1 Receptor Inverse Agonists (Inhibition Mode) | AID 624417, 2012 | HEK293 GLP-1R CRE-luciferase, luminescence, 24 h; GLP-1R form is constitutively active | 1.6% of 410,000 active | Potency, µM (highest dose often 38.3 µM), without a hit: top-dose activity change, negative = inhibition, most hits filed as inhibitors | Glucagon-like peptide 1 receptor (Homo sapiens), P43220; also: potency is read from the fitted curve at half-maximal effect; % is scaled to controls: 0 for no effect and ±100 for the full control effect; nearly all actives have a fitted effect of over 55% in size
#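 Using stably transfected HEK293 (constitutively active GLP-1R, cAMP-luciferase reporter), compounds were incubated 24 hr and luciferase measured by luminescence.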
# HEK293 tox: qHTS of GLP-1 Receptor Inverse Agonists: Cytotox Screen | HEK293 cAMP-luciferase reporter cells, luminescence, 24 h | Potency, µM (doses to about 38.3 µM), for the others: at the highest dose activity change, negative = inhibition, usual class: inhibitors | 0.13% of 410,000 active | AID 624418, 2012;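 also: loss of luciferase light is scored as toxicity; potency is read from the fitted curve at half-maximal effect; % is scaled to controls: 0 for no effect and ±100 for the full control effect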
#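 1536-well qHTS counterscreen of the MLSMR; 200 cells/uL, 12 h pre-incubation, 23 nL cpd, 24 h at 37 deg C 5% CO2, luciferase detection reagent, 12 min RT, luminescence. Inhibition = undesired.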
# ClpP mod: qHTS Assay for Activators of ClpP. purified B. subtilis ClpP, FRET peptide cleavage, 20 min. 1.9% of 340,000 active. Potency, µM (series often up to 57.5 µM), without a hit: at the highest dose activity change, negative = active. ATP-dependent Clp protease proteolytic subunit (Bacillus subtilis (strain 168)), P80244; active = well fitted falling curve with a large enough effect; inconclusive = small, poorly fitted or top-dose-only effect; inactive = no such curve, though single readings can be large or run the other way; also: potency is read from the fitted curve at half-maximal effect; the source files actives as falling curves though it sought activators and does not explain the sign; nearly all actives have a fitted effect of over 65% in size
# Target sequence (P80244 whole entry, looked up): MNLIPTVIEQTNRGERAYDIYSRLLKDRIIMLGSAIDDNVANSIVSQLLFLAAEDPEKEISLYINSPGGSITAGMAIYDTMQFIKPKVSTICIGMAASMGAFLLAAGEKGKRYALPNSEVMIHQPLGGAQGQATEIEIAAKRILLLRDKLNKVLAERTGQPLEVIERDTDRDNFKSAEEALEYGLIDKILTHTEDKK
#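 Purified B. subtilis ClpP, 10 microg/mL final in Tris/HCl pH8 with KCl, BSA, glycerol and Tween-20, cleaved an Abz/nitrotyrosine-quenched decapeptide. Fluorescence (ex 320, em 430) was read at 0 and 20 min at room temperature. Delta was normalized to 5.8 microM ADEP and DMSO/no-enzyme controls.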
# DRD3 agonist: qHTS of D3 Dopamine Receptor Agonist: qHTS; D3R DiscoveRx beta-arrestin cells, luminescence, 90 min; D(3) dopamine receptor (Homo sapiens), P35462; AID 652048, 2013; 0.58% of 410,000 active; max activation, %; in the data active = max activation above about 30%; also: 0% is about no effect
# Target sequence (P35462 whole entry, looked up): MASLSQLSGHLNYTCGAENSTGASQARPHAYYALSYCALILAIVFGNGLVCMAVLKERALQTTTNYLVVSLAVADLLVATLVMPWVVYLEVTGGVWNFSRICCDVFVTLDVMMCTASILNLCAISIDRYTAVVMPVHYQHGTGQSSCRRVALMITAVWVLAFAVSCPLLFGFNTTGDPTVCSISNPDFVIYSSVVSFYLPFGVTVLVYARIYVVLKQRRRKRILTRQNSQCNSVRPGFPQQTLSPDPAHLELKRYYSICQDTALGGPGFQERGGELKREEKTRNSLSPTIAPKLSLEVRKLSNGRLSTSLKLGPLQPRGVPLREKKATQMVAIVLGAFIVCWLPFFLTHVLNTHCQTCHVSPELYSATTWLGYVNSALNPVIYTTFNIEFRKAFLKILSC
#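 Agonist-mode cell screen: cells plated at 1500/well and incubated overnight at 37 °C, then exposed to library compounds for 90 min at 37 °C. Detection reagent was added for 30–60 min at room temperature, and luminescence was read.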
# GLP-1R agonist: qHTS of GLP-1 Receptor Agonists | Potency, µM (top dose mostly 45.6 µM), for the others: top-dose activation, actives largely listed as activators | 0.007% of 380,000 active | Glucagon-like peptide 1 receptor (Homo sapiens), P43220 | HEK293 GLP-1R CRE-luciferase, luminescence, 4-6 h; cells express a hypersensitive GLP-1R form; also: potency is read from the fitted curve at half-maximal effect; % of control where 0% means no effect
# DRD3 antagonist: qHTS of D3 Dopamine Receptor Antagonist: qHTS. 2.5% of 360,000 active. max response, negative = inhibition, %. D3R cells, DiscoveRx beta-arrestin luminescence, antagonist mode; active compounds read low. D(3) dopamine receptor (Homo sapiens), P35462. AID 652054, 2013; in the data active = max response below about -50%; inconclusive = no clear call, values can overlap the other calls; also: % is scaled to controls: 0 for no effect and ±100 for the full control effect
#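 Cells plated overnight at 1500 cells/well, then exposed to library compounds with dopamine controls for 90 minutes at 37 degrees C. DiscoveRx reagent added for 30–60 minutes at room temperature; luminescence read, quantitative HTS format.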
# The depositor's hits bear a star; ? = inconclusive; nt = no result shown. Unless noted, calls follow the shape of the dose curve; as a rule, active = well fitted curve in the direction sought with a large enough effect; inconclusive = small, poorly fitted or top-dose-only effect, or another doubt; inactive = no such curve, though single readings can be large; an effect the other way counts as inactive or inconclusive.
SMILES,GLP1R inv ag,HEK293 tox,ClpP mod,DRD3 agonist,GLP-1R agonist,DRD3 antagonist
N#CC1=C(S)N=C(N)C(c2nc(-c3ccccc3)cs2)C12CCCCC2 (centres undefined),26.5%,-2.7%,-0.8%,-7.0,-15.3%,-19.8
CCOC(=O)c1c(C)[nH]c(C(=O)OCc2csc(CC(=O)Nc3ccccc3C)n2)c1C,?,?,0.4%,35.6*,18.3%,8.0
O=C(O)CN=C(Nc1cc(Cl)cc(Cl)c1)NC(c1ccccc1)c1ccccc1,?,-11.7%,-2.3%,6.2,-1.7%,49.4
CCc1ccc(NCc2cc3c(C)nn(-c4ccccc4)c3[nH]c2=O)cc1,?,-22.2%,1.7%,6.4,1.2%,-28.2
OC[C@H]1O[C@H](OC/C=C/c2ccccc2)[C@H](O)[C@@H](O)[C@@H]1O,nt,nt,nt,nt,-5.7%,nt
O=C(Nc1ccc(N2CCOCC2)c(S(=O)(=O)Nc2ccccc2Cl)c1)c1ccc(F)cc1,10µM*,-5.8%,-26.0%,-7.6,1.0%,16.9
CCOC(=O)Nc1ccc2c(c1)N(C(=O)OC)c1ccccc1CC2,-24.0%,-24.6%,-1.5%,0.7,0.6%,-20.8
COc1ccc(C(CNC(=O)Cc2ccccc2Cl)N2CCCCC2)cc1 (centres undefined),-18.1%,-5.3%,0.1%,-28.2,-0.8%,-86.3*
Fc1ccc(F)c(CN2CCN(c3ncccn3)CC2)c1,5.8%,10.5%,-1.4%,30.9*,14.5%,12.5
COc1ccc(/C=N/NC(=O)c2ccccc2)cc1CN1CCN(c2ccc(F)cc2)CC1,0.0%,10.6%,-3.3%,-17.9,5.0%,-17.1
C=CCOc1c(CNc2cccc(C(=O)O)c2)cccc1OCC,0.0%,-10.1%,31.6µM*,9.3,-2.0%,10.8
OC[C@@H]1[C@@H](c2ccccc2)C(c2ccccc2)=NN1c1ccccc1,?,140.1%,3.7%,9.8,8.2%,-11.1
COCC(=O)Nc1nc2n(n1)C(c1ccccc1)CC(c1ccc(OC)cc1)N2 (centres undefined),57.8%,462.1%,25.1µM*,-1.2,2.0%,-13.2
C=CCc1ccc(OCCCCNC2CCCC2)c(OC)c1,?,-5.9%,nt,-19.8,-0.7%,-68.8*
COc1ccccc1NC(=O)Nc1ccc(-n2ccc(C(F)(F)F)n2)cc1,2µM*,-24.4%,nt,-30.5,0.9%,?
COc1ccc(C(=O)NCC(c2cccnc2)N2CCN(c3ccc(F)cc3)CC2)cc1 (centres undefined),-11.0%,1.1%,-1.6%,-3.1,nt,nt
N#Cc1ccccc1NC(=O)C(=O)NCC(c1cccnc1)N1CCc2ccccc21 (centres undefined),13.2%,9.5%,0.8%,-6.1,nt,nt
COCC(=O)N(C)CC1CCCN(CCc2ccccc2OC)C1 (centres undefined),-23.9%,1.9%,-5.2%,-11.9,9.6%,-64.1*
COc1ccccc1CNC(=O)C1CCCN(C(=O)c2cnn(-c3ccc(F)cc3)c2-n2cccc2)C1 (centres undefined),?,5.2%,1.6%,1.7,-3.4%,nt
COc1ccc(NC(=O)CC2C(=O)N(Cc3ccco3)C(=S)N2C(C)C)cc1 (centres undefined),10µM*,-10.2%,-0.1%,-6.1,-2.7%,5.4
CCc1ccc(NC(=O)c2ccc(F)c(S(=O)(=O)NCc3ccc(Cl)c(Cl)c3)c2)cc1,?,-4.4%,12.9%,2.7,nt,nt
O=C(Nc1cc(C(F)(F)F)ccc1Cl)c1cnn(-c2ccccc2)c1-n1cccc1,6.3%,3.0%,-16.7%,55.4*,nt,nt
COc1cccc(/C=C/C(=O)NNC(=O)CCN2CCN(Cc3ccccc3)CC2)c1,-22.7%,0.7%,4.5%,-19.9,1.7%,-52.8*
COc1ccc(CCC(C)NCc2cc(OC)cc(OC)c2)cc1 (centres undefined),-23.0%,-6.2%,-0.9%,-5.8,-2.2%,12.7
CCN(Cc1ccccc1)C(=O)Cn1c(=O)n(-c2ccc(F)c(Cl)c2)c(=O)c2sc3ccccc3c21,5.2%,-2.2%,4.1%,0.8,-0.3%,nt
SMILES,GLP1R inv ag,HEK293 tox,ClpP mod,DRD3 agonist,GLP-1R agonist,DRD3 antagonist
COc1cccc(-c2nn(C)c3sc(C(=O)NCCCN(C)Cc4ccccc4)cc23)c1,5.62µM*,?,4.1%,-15.9,0.2%,-53.3*
CN(C)N(Cc1ccccc1)C(=O)C(O)(c1ccccc1)c1ccccc1,12.6µM*,-3.8%,-1.3%,-2.8,-0.7%,2.3
COc1ccccc1CNC(=O)c1cc(-c2cc(F)ccc2OC(C)C)n[nH]1,?,-3.4%,-15.1%,-19.6,-6.6%,?
CC(C)CN(Cc1c(O)ccc2c3c(c(=O)oc12)CCC3)CC(C)C,2.2%,8.6%,12.6µM*,10.1,-0.3%,11.3
COC(=O)[C@H](CCSC)NC(=O)Cn1ccc(N)nc1=O,17.6%,1.9%,0.7%,-2.9,-2.3%,-50.7*
CCc1cccc(C)c1NC(=O)C(CC)Sc1nncn2c1cc1occc12 (centres undefined),-17.0%,0.0%,10.3%,-2.3,nt,nt
Cc1ccc(NC(=O)Cn2c(=O)n(CCCCC(=O)NCc3ccc4c(c3)OCO4)c(=O)c3ccccc32)cc1,5.4%,2.1%,-1.9%,6.9,1.2%,nt
Cc1cccc2sc(N(CCCN(C)C)C(=O)COc3ccccc3)nc12,-4.5%,?,-2.1%,-10.0,nt,nt
CCCCn1nc2cc(C(=O)NCCc3cccs3)ccc2c1OCC,?,-6.5%,4.5%,0.4,2.3%,9.3
CCOC(=O)C1CCN(C(=O)CSc2cc(=O)n(CC)c3ccccc23)CC1,-2.6%,22.9%,?,-21.6,10.8%,-78.9*
Cc1ccc(Oc2ccc(S(=O)(=O)N3CCOCC3)cc2C(N)=O)c(-n2nc3ccccc3n2)c1,-23.7%,-29.1%,31.6µM*,-11.6,8.2%,?
O=C(Cn1cc(C(F)(F)F)ccc1=O)Nc1ccc2c(c1)OCO2,3.4%,5.0%,-0.3%,3.1,-0.2%,14.7
N#Cc1ccccc1NC(=O)COC(=O)/C=C/c1cn(-c2ccccc2)nc1-c1ccc(Cl)cc1,7.1%,-0.7%,nt,4.2,1.1%,10.8
Cc1ccc(S(=O)(=O)c2nc(-c3ccccc3Cl)oc2N2CCCCCC2)cc1,?,-0.3%,17.8µM*,-8.2,nt,nt
Brc1ccccc1/C=N/Nc1ccc2ccccc2n1,?,?,-7.9%,-2.8,-2.3%,?
CC1Nc2ncnc(N3CCN(c4ccccn4)CC3)c2N(Cc2ccccc2)C1=O (centres undefined),-23.2%,2.1%,-9.1%,-45.0,-0.5%,-106.3*
NCCCNC(=O)c1cc2ccccc2[nH]1,6.8%,-18.1%,25.1µM*,-2.8,-8.6%,-17.8
Cc1cccc(/C=C/C(=O)c2ccc(NC3=NCCCS3)cc2)c1,?,-3.9%,-1.1%,-2.2,-6.6%,-56.9*
CC(C)(C)NC(=O)c1nc2nc(-c3ccccc3)cc(C(F)(F)F)n2n1,0.9%,-14.4%,28.2µM*,-5.0,4.8%,8.7
Cc1ccc(SCCCCN2CCNCC2)cc1,2.82µM*,1.4%,-0.9%,-2.2,-2.9%,0.6
